Screening results from PubChem BioAssay.
NOMO-1 viab: STK33 inhibitor candidate reducing NOMO-1 cell viability; NOMO-1 AML viability, CellTiter-Glo luminescence, 72 h; inhibition, % (test concentration not listed); hit rate 7.5% among 37,000; AID 2330; in the data active = inhibition above about 80%; inconclusive = no clear call, values can overlap the other calls
Shh pathway inh: Sonic Hedgehog pathway inhibition | Shh-LIGHT2 Gli-luciferase reporter, 30 h | inhibition, % (no concentration beside the values) | hit rate 2.1% among 22,000 | AID 2313;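 active = mean inhibition across valid replicates above about 65%, limit read from the data; inconclusive = mean under the limit, yet half or more replicates past it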;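 also: pathway switched on by Shh-conditioned medium diluted 1 in 25 in low serum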
MITF inhib: MITF inhibition; TRPM1 promoter luciferase, luminescence, 24 h; inhibition, % (no concentration beside the values); hit rate 0.28% among 37,000; AID 2240; in the data active = inhibition above about 85%; inconclusive = no clear call, values can overlap the other calls; inactive = below about 68%;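 also: human melanocyte line stably carrying TRPM1 promoter luciferase reporter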
PD-1 reverse act: activators reversing PD-1 mediated T-cell inhibition; primary human CD4 T cells, PD-L1 beads, CellTiter-Glo 96 h; activation, % (test concentration not listed); 29,000 tested, under 10 active; call rule not given here;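 also: 0% = median vehicle wells and 100% = positive control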
The depositor's hits bear a star; ! = not active in a repeat. Compounds with a hit are over-represented: about 8.1% of the library has one in this group of screens.

Results for COC(=O)COc1cccc(NC(=O)c2ccccc2Cl)c1 ?
NOMO-1 viab: 118.6*; MITF inhib: 11.2

Results for Cc1noc(C)c1S(=O)(=O)Nc1ccc2c(c1)C(=O)N([C@H](C)CO)C[C@H](C)[C@H](CN(C)Cc1ccc(C(=O)Nc3ccccc3N)cc1)OCCCC[C@@H](C)O2 ?
NOMO-1 viab: 139.1*; MITF inhib: -4.3; PD-1 reverse act: -0.4

Results for C[C@H](CO)N1C[C@H](C)[C@@H](CN(C)Cc2ccc(Cl)c(Cl)c2)Oc2ccc(NS(=O)(=O)c3ccc(F)cc3)cc2C1=O ?
NOMO-1 viab: 35.1; Shh pathway inh: 27.2; MITF inhib: 1.4; PD-1 reverse act: -3.2

How did COc1ccc(NC(=O)Nc2ccc3c(c2)CC(=O)N([C@H](C)CO)C[C@H](C)[C@H](CN(C)Cc2ccc(C(=O)Nc4ccccc4N)cc2)O3)cc1 do in these assays?
NOMO-1 viab: 127.2*; MITF inhib: 22.2; PD-1 reverse act: -3.8

Results for NC(=NCc1ccccc1)NC(=O)c1nc(Cl)c(N)nc1N ?
NOMO-1 viab: 91.0*!; Shh pathway inh: 68.8*!; MITF inhib: 8.6; PD-1 reverse act: 1.8

How did COc1ccc(NC(=O)N(C)C[C@@H]2Oc3ccc(NS(=O)(=O)c4ccccc4)cc3CC(=O)N([C@H](C)CO)C[C@H]2C)cc1 do in these assays?
NOMO-1 viab: 4.5; Shh pathway inh: -10.9; MITF inhib: 1.9; PD-1 reverse act: 1.9

Results for COc1ccc(NC(=O)Nc2cccc3c2O[C@H](CN(C)Cc2ccc(C(F)(F)F)cc2)[C@@H](C)CN([C@@H](C)CO)C3=O)cc1 ?
NOMO-1 viab: 84.8*; Shh pathway inh: -14.1; MITF inhib: 6.9; PD-1 reverse act: 0.0

How did O=C(NCCCn1ccnc1)c1nn2c(C(F)(F)F)cc(-c3cccs3)nc2c1Br do in these assays?
NOMO-1 viab: 29.4; MITF inhib: -7.6

Results for C[C@@H]1CN([C@H](C)CO)C(=O)Cc2cc(NS(C)(=O)=O)ccc2O[C@H]1CN(C)Cc1ccc(C(=O)Nc2ccccc2N)cc1 ?
NOMO-1 viab: 22.0; MITF inhib: -3.4; PD-1 reverse act: -0.4

What do the screens show for `Cc1noc(C)c1S(=O)(=O)Nc1ccc2c(c1)C(=O)N([C@H](C)CO)C[C@H](C)[C@@H](CN(C)Cc1ccc(C(=O)Nc3ccccc3N)cc1)OCCCC[C@@H](C)O2`?
NOMO-1 viab: 127.3*; MITF inhib: 0.1; PD-1 reverse act: -1.3

What do the screens show for `COc1ccc(CN(C)C[C@H]2Oc3c(NC(=O)Nc4ccc(C(F)(F)F)cc4)cccc3C(=O)N([C@H](C)CO)C[C@@H]2C)cc1`?
NOMO-1 viab: 94.3*; Shh pathway inh: -89.2; MITF inhib: 25.2; PD-1 reverse act: -6.1

What do the screens show for `C[C@@H]1CN([C@@H](C)CO)C(=O)c2cc(NC(=O)NC3CCCCC3)ccc2O[C@H]1CN(C)Cc1ccc(C(F)(F)F)cc1`?
NOMO-1 viab: 40.7; Shh pathway inh: 14.7; MITF inhib: -1.1

How did COc1ccccc1CNC(=O)c1cc(-c2ccccn2)nc2c(Cl)cccc12 do in these assays?
NOMO-1 viab: 92.1*; MITF inhib: 47.2

Results for COc1ccc(CN(C)C[C@@H]2Oc3ccc(NC(=O)Nc4ccccc4)cc3CC(=O)N([C@@H](C)CO)C[C@@H]2C)cc1 ?
NOMO-1 viab: 50.5; MITF inhib: -31.8; PD-1 reverse act: -0.9

How did CC(=O)c1ccccc1OC(=O)CCN1C(=O)C2C3c4ccccc4C(c4ccccc43)C2C1=O (stereo unspecified) do in these assays?
NOMO-1 viab: 15.8; MITF inhib: -15.0

What do the screens show for `N#C/C(=C\c1cc(Cl)cc(Cl)c1)c1cccnc1`?
NOMO-1 viab: 83.3*; Shh pathway inh: 73.4*; MITF inhib: 1.9; PD-1 reverse act: -2.8

How did COC(=O)c1cccc(NC(=O)CN(c2ccc(I)cc2)S(C)(=O)=O)c1C do in these assays?
NOMO-1 viab: 100.2*; MITF inhib: -74.9; PD-1 reverse act: 0.1

How did C[C@@H]1CN([C@@H](C)CO)C(=O)c2cccc(NC(=O)Nc3ccc(F)cc3)c2O[C@@H]1CN(C)Cc1ccc(C(F)(F)F)cc1 do in these assays?
NOMO-1 viab: 88.3*; Shh pathway inh: 35.1; MITF inhib: 5.0; PD-1 reverse act: -2.5

How did C[C@H]1CN([C@@H](C)CO)C(=O)Cc2cc(NC(=O)Nc3ccccc3)ccc2O[C@H]1CN(C)Cc1ccc(Cl)c(Cl)c1 do in these assays?
NOMO-1 viab: 104.1*; Shh pathway inh: -21.4; MITF inhib: -3.4; PD-1 reverse act: -1.6

How did COC(=O)c1cccc(NC(=O)CSc2nc(=O)cc(N)n2-c2ccccc2)c1 do in these assays?
NOMO-1 viab: 2.9; MITF inhib: 4.4; PD-1 reverse act: 0.3

How did Cc1cc2c(=O)n(Cc3ccco3)c(SCC(=O)c3cc4ccccc4o3)nc2s1 do in these assays?
NOMO-1 viab: 25.7; MITF inhib: 31.8

What do the screens show for `CC(=O)OCc1ccccc1Sc1ccccc1C(=O)Nc1ccccc1`?
NOMO-1 viab: 10.9; Shh pathway inh: 24.4; MITF inhib: 11.8; PD-1 reverse act: 0.8

Results for CNC[C@H]1Oc2c(NS(=O)(=O)c3ccccc3)cccc2C(=O)N([C@@H](C)CO)C[C@H]1C ?
NOMO-1 viab: 21.7; Shh pathway inh: 16.1; MITF inhib: -6.1; PD-1 reverse act: 0.5

Results for COc1ccc(S(=O)(=O)N(C)CC(=O)Nc2ccc(C(N)=O)cc2)cc1Cl ?
NOMO-1 viab: 4.6; MITF inhib: 3.3; PD-1 reverse act: -0.3

What do the screens show for `C[C@@H]1CN([C@@H](C)CO)C(=O)c2cccc(NS(=O)(=O)c3cn(C)cn3)c2O[C@H]1CN(C)C`?
NOMO-1 viab: -7.0; Shh pathway inh: -4.9; MITF inhib: -11.0

Results for COc1ccc(CN(C)C[C@@H]2Oc3c(NC(=O)Nc4ccc(C(F)(F)F)cc4)cccc3C(=O)N([C@H](C)CO)C[C@H]2C)cc1 ?
NOMO-1 viab: 104.5*; Shh pathway inh: 33.8; MITF inhib: 46.3; PD-1 reverse act: -6.1

How did COc1ccc(S(=O)(=O)Nc2ccc3c(c2)CC(=O)N([C@H](C)CO)C[C@H](C)[C@H](CN(C)Cc2ccc(Cl)c(Cl)c2)O3)cc1 do in these assays?
NOMO-1 viab: 98.2*; MITF inhib: -10.2

Results for CC(C)NC(=O)Nc1ccc2c(c1)C(=O)N([C@@H](C)CO)C[C@@H](C)[C@H](CN(C)C(=O)Nc1ccc(F)cc1)O2 ?
NOMO-1 viab: 9.6; Shh pathway inh: -18.3; MITF inhib: -6.3; PD-1 reverse act: 1.9

What do the screens show for `Cc1noc(-c2ccccc2OC(=O)c2ccccc2)n1`?
NOMO-1 viab: -4.9; Shh pathway inh: 18.3; MITF inhib: -16.2; PD-1 reverse act: 0.0

What do the screens show for `C[C@H]1CN([C@@H](C)CO)C(=O)c2cc(NC(=O)Cn3cnnn3)ccc2O[C@@H]1CN(C)Cc1ccc(C(F)(F)F)cc1`?
NOMO-1 viab: 13.6; Shh pathway inh: 4.7; MITF inhib: -3.6; PD-1 reverse act: 1.3

How did COc1cc(C)c2c(c1)CCC1C2CCC2(C)C(O)CCC12 (stereo unspecified) do in these assays?
NOMO-1 viab: 91.4*; Shh pathway inh: inconclusive; MITF inhib: -72.0; PD-1 reverse act: -1.1
